Test results published in PubChem BioAssay (EPA / NIEHS).
Activity calls are given as the source filed them. How the source made its calls: active means hit-call score of the fitted dose curve at least 0.9, where 1 is the maximum; inactive means score below 0.9.

What was measured:
[1] = ATG_CMV_CIS: Attagene CIS-FACTORIAL HepG2 Assay for human CMV (Internal Marker) (AID 2282928); settings: HepG2 CMV promoter reporter, transcription factor profiling; actives raise or lower the signal;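 further: endpoint acts as a background internal control marker rather than a target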
Procedure, shortened: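 24 h chemical treatment, HepG2 with transient multi-reporter transfection; RNA → oligo(dT) RT → PCR → 6-FAM extension → HpaI digest → CE fluorescence. Bidirectional fit, DMSO negative control.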

[2] = ATG_DR4_LXR_CIS: Attagene CIS-FACTORIAL HepG2 Assay for human Liver X Receptor (LXR), DR4 submotif (AID 2282929); settings: HepG2 Attagene DR4 cis-reporter, mRNA transcription; actives raise or lower the signal
Procedure, shortened: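 Measures endogenous transcription factor activity via a DR4-driven reporter transcript in human HepG2 cells. Compounds incubated 24 h; mRNA quantified by RT-PCR and capillary electrophoresis, analysed as gain or loss of signal versus DMSO.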

[3] = target: Aryl hydrocarbon receptor (Homo sapiens) (UniProt P35869); assay: ATG_Ahr_CIS: Attagene CIS-FACTORIAL HepG2 Assay for human Aryl Hydrocarbon Receptor (Ahr) (AID 2282930); settings: HepG2 AhR cis-factorial reporter transcription; actives raise or lower the signal
Procedure, shortened: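 HepG2, transient MRTU (cis) transfection, 24 h exposure. RNA → cDNA → PCR → 6-FAM primer extension → HpaI 2 h 37 C → CE. Fit: bidirectional, DMSO baseline.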

[4] = ATG_AP_1_CIS: Attagene CIS-FACTORIAL HepG2 Assay for human Activator Protein 1 (AP-1) (AID 2282931); settings: HepG2 Attagene cis-factorial AP-1 reporter mRNA; actives raise or lower the signal
Procedure, shortened: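 Bidirectional concentration-response fitting against DMSO controls. Underlying signal: reporter mRNA from cis-promoter constructs in transiently transfected HepG2, measured after 24 h by RT-PCR and capillary electrophoresis.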

[5] = ATG_AP_2_CIS: Attagene CIS-FACTORIAL HepG2 Assay for human Activator Protein 2 (AP-2) (AID 2282932); settings: HepG2 AP-2 cis-reporter, Attagene transcription factor profiling; actives raise or lower the signal
Procedure, shortened: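 Transiently transfected HepG2 cells are exposed to chemical for 24 h. Reporter transcripts are then measured as fluorescence following RT-PCR and capillary separation, and gain- or loss-of-signal is fitted relative to DMSO.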

[6] = ATG_BRE_CIS: Attagene CIS-FACTORIAL HepG2 Assay for human Bone Morphogenetic Protein (BMP) Response Element (BRE) (AID 2282933); settings: HepG2 BMP response element reporter, Attagene transcription factor profiling; actives raise or lower the signal
Procedure, shortened: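 Transient MRTU transfection of human HepG2 liver cells; 24 h compound treatment; total RNA isolated, reverse-transcribed, PCR-amplified, 6-FAM labelled, HpaI-cut, capillary electrophoresis. DMSO = negative control/baseline, bidirectional fit.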

[7] = target: Retinoic acid receptor alpha (Homo sapiens) (UniProt P10276); assay: ATG_DR5_RAR_CIS: Attagene CIS-FACTORIAL HepG2 Assay for human Retinoic Acid Receptor Alpha (RARE), DR5 submotif (AID 2282934); settings: HepG2 Attagene cis-factorial RARE DR5 reporter, mRNA; actives raise or lower the signal;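 on AC50: reporter responds to endogenous RAR alpha beta and gamma in HepG2 not RARA alone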
Procedure, shortened: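 HepG2, transient cis-reporter transfection, 24 h exposure. mRNA readout: RT-PCR, FAM label, HpaI cut, capillary electrophoresis. DMSO baseline, gain/loss fitting.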

[8] = target: Transcription factor E2F1 (Homo sapiens) (UniProt Q01094); assay: ATG_E2F_CIS: Attagene CIS-FACTORIAL HepG2 Assay for human E2F Transcription Factor 1 (AID 2282935); settings: HepG2 Attagene cis-reporter, E2F reporter RNA transcripts; actives raise or lower the signal
Procedure, shortened: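 Fluorescent RT-PCR products, digested with HpaI for 2 h at 37 C, are separated by capillary electrophoresis. Source RNA comes from transfected HepG2 cultures treated for 24 h.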

[9] = ATG_E_Box_CIS: Attagene CIS-FACTORIAL HepG2 Assay for human Enhancer Box (E-box) (AID 2282936); settings: HepG2 E-box cis-reporter transcription, actives raise or lower the signal
Procedure, shortened: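 Fluorescent reporter fragments separated by capillary electrophoresis gave the signal; mRNA came from HepG2 cells transfected with cis-element reporters and treated 24 h. Curves fitted bidirectionally relative to DMSO controls.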

[10] = ATG_M_61_CIS: Attagene CIS-FACTORIAL HepG2 Assay for M61 Transcription Factor (Internal Marker) (AID 2282937); settings: HepG2 Attagene CIS-FACTORIAL M61 internal marker reporter; actives raise or lower the signal
Procedure, shortened: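 Fluorescence from labelled cDNA fragments, separated by capillary electrophoresis, quantifies reporter induction. HepG2 cells bearing transiently transfected cis-promoter MRTUs were incubated with test chemical for 24 h; DMSO defined baseline for gain/loss fitting.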

[11] = ATG_EGR_CIS: Attagene CIS-FACTORIAL HepG2 Assay for human Early Growth Response 1 (EGR1) (AID 2282938); settings: HepG2 Attagene CIS-FACTORIAL EGR reporter mRNA; actives raise or lower the signal
Procedure, shortened: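 Cell-based multiplex transcription assay: HepG2 carrying transfected cis-element reporter units, 24 h chemical treatment. Fluorescence from capillary electrophoresis of RT-PCR products gives mRNA levels; fitting is bidirectional relative to DMSO.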

[12] = ATG_ERE_CIS: Attagene CIS-FACTORIAL HepG2 Assay for Estrogen Response Element (ERE) (AID 2282940); settings: HepG2 ERE cis-reporter, Attagene RNA transcript; actives raise or lower the signal
Procedure, shortened: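 Transient MRTU transfection of human HepG2; cis-element promoters; 24 h dosing; total RNA → RT (oligo dT) → PCR → 6-FAM primer extension → HpaI digest → CE fluorescence. Bidirectional fit, DMSO baseline.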

[13] = ATG_Ets_CIS: Attagene CIS-FACTORIAL HepG2 Assay for human Erythroblast Transformation Specific (ETS) (AID 2282941); settings: HepG2 ETS cis-reporter transcription, actives raise or lower the signal
Procedure, shortened: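 Cis-regulated reporter mRNA induction in HepG2 (transient transfection), 24 h exposure, RT-PCR plus capillary electrophoresis detection; DMSO serves as negative control and baseline.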

[14] = target: Hepatocyte nuclear factor 3-beta (Homo sapiens) (UniProt Q9Y261); assay: ATG_FoxA2_CIS: Attagene CIS-FACTORIAL HepG2 Assay for human Forkhead box A2 (FOXA2) (AID 2282942); settings: HepG2 cis-reporter transcription factor activity, 24 h; actives raise or lower the signal
Procedure, shortened: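 In transiently transfected human HepG2 cells, promoter-driven reporter mRNA levels after 24 h chemical exposure are determined via RT-PCR with capillary electrophoresis. DMSO serves as baseline for bidirectional fitting.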

[15] = ATG_GATA_CIS: Attagene CIS-FACTORIAL HepG2 Assay for human GATA Binding Protein (AID 2282944); settings: HepG2 GATA cis-element reporter, Attagene multiplex mRNA; actives raise or lower the signal
Procedure, shortened: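 Transient MRTU transfection, HepG2, 24 h compound exposure. Total RNA → oligo(dT) RT → PCR → 6-FAM primer extension → HpaI cut → CE. Bidirectional fit vs DMSO.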

[16] = ATG_GLI_CIS: Attagene CIS-FACTORIAL HepG2 Assay for human Zinc Finger Protein GLI1 (AID 2282945); settings: HepG2, Attagene cis-factorial reporter mRNA, GLI element; actives raise or lower the signal
Procedure, shortened: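 Bidirectional curve fits relative to DMSO, using reporter mRNA levels from RT-PCR plus capillary electrophoresis. Cells were HepG2 transiently carrying cis-regulated reporter constructs, harvested 24 h after dosing.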

[17] = ATG_GRE_CIS: Attagene CIS-FACTORIAL HepG2 Assay for human Glucocorticoid Response Elements (GRE) (AID 2282947); settings: HepG2 GRE cis-reporter, Attagene multiplex mRNA; actives raise or lower the signal
Procedure, shortened: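 Multiplexed cis-reporter mRNA induction, HepG2, 24 h post-dose. RT-PCR, FAM-labelled, HpaI-digested amplicons by CE. Bidirectional fit vs DMSO.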

[18] = ATG_M_19_CIS: Attagene CIS-FACTORIAL HepG2 Assay for M19 Transcription Factor (Internal Marker) (AID 2282939); settings: HepG2 Attagene CIS-FACTORIAL M19 internal marker reporter; actives raise or lower the signal
Procedure, shortened: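 Transfect HepG2 with MRTU reporter library → dose chemical, 24 h → isolate total RNA, reverse-transcribe with oligo(dT) → PCR, 6-FAM label, HpaI cut (2 h, 37 C) → capillary electrophoresis. Bidirectional fit vs DMSO.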

[19] = ATG_FoxO_CIS: Attagene CIS-FACTORIAL HepG2 Assay for human Forkhead box O (FoxO) (AID 2282943); settings: HepG2 Attagene cis-reporter, FoxO element, mRNA; actives raise or lower the signal
Procedure, shortened: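 Human hepatoma HepG2 cells carry transiently introduced reporter transcription units controlled by cis promoter elements. Chemical treatment lasted 24 h, and mRNA signal was compared with DMSO.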

[20] = target: Bile acid receptor (Homo sapiens) (UniProt Q96RI1); assay: ATG_IR1_CIS: Attagene CIS-FACTORIAL HepG2 Assay for human Nuclear Receptor Subfamily 1 Group H Member 4 (NR1H4), IR1 submotif (AID 2282946); settings: IR1 reporter transcription, actives raise or lower the signal
Procedure, shortened: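 HepG2 cells transiently transfected with multiplexed cis-element reporter units read endogenous transcription factor activity. After 24 h compound exposure, reporter mRNA was quantified by RT-PCR, fluorescent labelling, HpaI digestion and capillary electrophoresis; bidirectional fitting versus DMSO baseline.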

Measured: AC50

Chain of Bile acid receptor (Homo sapiens) (Q96RI1 whole entry, looked up): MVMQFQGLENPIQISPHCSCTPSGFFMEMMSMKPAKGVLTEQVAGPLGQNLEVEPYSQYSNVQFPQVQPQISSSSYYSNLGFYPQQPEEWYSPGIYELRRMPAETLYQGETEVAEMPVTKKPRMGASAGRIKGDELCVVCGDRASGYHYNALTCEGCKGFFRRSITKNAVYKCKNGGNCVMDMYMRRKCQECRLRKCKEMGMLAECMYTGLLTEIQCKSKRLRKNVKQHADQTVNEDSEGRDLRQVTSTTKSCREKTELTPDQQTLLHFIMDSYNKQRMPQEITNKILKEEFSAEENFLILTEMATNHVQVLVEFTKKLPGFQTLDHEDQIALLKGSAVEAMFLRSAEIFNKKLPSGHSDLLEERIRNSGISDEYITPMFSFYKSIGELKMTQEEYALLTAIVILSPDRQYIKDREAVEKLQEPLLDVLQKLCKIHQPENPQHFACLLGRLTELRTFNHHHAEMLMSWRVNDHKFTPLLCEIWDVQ
Chain of Hepatocyte nuclear factor 3-beta (Homo sapiens) (Q9Y261 whole entry, looked up): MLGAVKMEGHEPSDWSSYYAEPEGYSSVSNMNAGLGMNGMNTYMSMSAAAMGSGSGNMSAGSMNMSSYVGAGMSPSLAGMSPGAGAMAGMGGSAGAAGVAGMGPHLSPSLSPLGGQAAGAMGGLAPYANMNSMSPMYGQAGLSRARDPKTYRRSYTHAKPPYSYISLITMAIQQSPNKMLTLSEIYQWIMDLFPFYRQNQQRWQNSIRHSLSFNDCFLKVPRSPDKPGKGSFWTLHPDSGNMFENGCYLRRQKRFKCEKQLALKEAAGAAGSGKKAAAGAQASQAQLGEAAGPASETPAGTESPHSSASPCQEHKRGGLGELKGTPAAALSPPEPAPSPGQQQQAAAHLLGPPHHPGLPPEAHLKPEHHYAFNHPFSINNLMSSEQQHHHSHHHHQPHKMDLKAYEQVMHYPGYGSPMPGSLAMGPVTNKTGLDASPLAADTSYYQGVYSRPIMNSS
Chain of Aryl hydrocarbon receptor (Homo sapiens) (P35869 whole entry, looked up): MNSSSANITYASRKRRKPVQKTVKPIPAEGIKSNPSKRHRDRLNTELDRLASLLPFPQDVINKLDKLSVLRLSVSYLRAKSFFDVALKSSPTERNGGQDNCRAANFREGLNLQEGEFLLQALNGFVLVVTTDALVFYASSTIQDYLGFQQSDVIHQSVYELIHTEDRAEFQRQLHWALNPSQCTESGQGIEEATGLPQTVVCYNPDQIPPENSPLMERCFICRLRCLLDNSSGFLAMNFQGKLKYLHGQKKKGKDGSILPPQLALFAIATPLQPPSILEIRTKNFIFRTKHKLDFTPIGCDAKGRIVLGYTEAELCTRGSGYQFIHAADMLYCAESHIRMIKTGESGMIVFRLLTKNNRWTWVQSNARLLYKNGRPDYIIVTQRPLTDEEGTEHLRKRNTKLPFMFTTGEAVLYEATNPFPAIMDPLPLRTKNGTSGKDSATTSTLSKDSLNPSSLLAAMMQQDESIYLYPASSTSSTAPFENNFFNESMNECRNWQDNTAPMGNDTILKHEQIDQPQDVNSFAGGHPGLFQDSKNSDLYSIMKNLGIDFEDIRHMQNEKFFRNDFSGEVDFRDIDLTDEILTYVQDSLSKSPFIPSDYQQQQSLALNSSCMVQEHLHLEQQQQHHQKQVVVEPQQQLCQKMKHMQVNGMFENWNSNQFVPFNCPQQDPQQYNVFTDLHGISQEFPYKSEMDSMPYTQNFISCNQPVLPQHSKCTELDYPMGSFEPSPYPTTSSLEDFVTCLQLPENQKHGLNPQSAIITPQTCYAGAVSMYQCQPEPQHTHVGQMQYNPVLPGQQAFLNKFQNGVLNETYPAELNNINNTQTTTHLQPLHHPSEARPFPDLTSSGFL
Chain of Retinoic acid receptor alpha (Homo sapiens) (P10276 whole entry, looked up): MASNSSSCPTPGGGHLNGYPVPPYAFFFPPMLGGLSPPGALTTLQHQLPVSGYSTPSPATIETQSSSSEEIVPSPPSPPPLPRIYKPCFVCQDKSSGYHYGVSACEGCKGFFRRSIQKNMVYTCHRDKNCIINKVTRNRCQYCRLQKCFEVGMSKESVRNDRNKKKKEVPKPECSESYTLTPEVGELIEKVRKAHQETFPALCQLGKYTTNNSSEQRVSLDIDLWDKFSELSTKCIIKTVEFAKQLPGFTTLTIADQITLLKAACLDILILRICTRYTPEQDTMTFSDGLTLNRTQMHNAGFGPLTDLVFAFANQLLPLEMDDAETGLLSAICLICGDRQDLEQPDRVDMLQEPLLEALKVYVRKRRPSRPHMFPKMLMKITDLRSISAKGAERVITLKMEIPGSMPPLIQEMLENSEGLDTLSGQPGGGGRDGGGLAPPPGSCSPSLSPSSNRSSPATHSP
Chain of Transcription factor E2F1 (Homo sapiens) (Q01094 whole entry, looked up): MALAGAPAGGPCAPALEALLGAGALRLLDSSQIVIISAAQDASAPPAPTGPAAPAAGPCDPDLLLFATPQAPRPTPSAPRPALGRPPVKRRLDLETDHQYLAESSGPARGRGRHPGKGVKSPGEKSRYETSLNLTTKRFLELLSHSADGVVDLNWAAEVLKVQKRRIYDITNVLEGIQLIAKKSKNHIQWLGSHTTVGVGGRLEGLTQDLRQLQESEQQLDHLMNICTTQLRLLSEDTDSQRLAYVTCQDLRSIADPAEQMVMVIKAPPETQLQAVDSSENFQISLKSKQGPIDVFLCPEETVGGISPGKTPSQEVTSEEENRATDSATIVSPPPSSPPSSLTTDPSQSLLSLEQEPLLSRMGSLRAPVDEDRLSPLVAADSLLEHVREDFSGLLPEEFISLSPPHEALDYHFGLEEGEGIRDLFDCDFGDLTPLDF

Cc1c([N+](=O)[O-])c(C)c([N+](=O)[O-])c(C(C)(C)C)c1[N+](=O)[O-]
active: [1] 100 µM | [2] 60.7 µM | [7] 3.83 µM | [12] 23.7 µM
not listed: [18] | [19] | [20]
inactive: all other assays above

O=[N+]([O-])c1c2ccccc2cc2ccccc12
not listed: [12] | [20]
inactive: all other assays above

C=CC(Cl)CCl (centres undefined)
not listed: [12] | [19]
inactive: all other assays above

O=C/C(Cl)=C(/Cl)C(=O)O
active: [1] 94.3 µM | [2] 70.7 µM | [5] 61.5 µM | [9] 100 µM | [11] 145 µM | [19] 132 µM
not listed: [12] | [20]
inactive: all other assays above

COC(=O)c1cc(Oc2ccc(Cl)cc2Cl)ccc1[N+](=O)[O-]
active: [3] 17 µM | [6] 64.1 µM | [11] 27.2 µM
not listed: [12] | [14] | [19]
inactive: all other assays above

ClCCN1CCOCC1
not listed: [18] | [20]
inactive: all other assays above

O=[N+]([O-])c1ccc(Nc2ccccc2)cc1
active: [6] 163 µM
not listed: [18]
inactive: all other assays above

O=C(NC(=O)c1c(F)cccc1F)Nc1cc(Cl)c(F)c(Cl)c1F
active: [2] 0.512 µM
not listed: [18] | [20]
inactive: all other assays above

[F][Sn]([c]1ccccc1)([c]1ccccc1)[c]1ccccc1
active: [1] 0.334 µM | [2] 0.528 µM | [3] 0.329 µM | [5] 1.84 µM | [9] 0.593 µM | [11] 0.336 µM | [12] 0.0177 µM | [13] 0.32 µM | [14] 0.892 µM | [16] 2.18 µM
inactive: [4] | [6] | [7] | [8] | [10] | [19] | [15] | [17]

N#Cc1ccccc1Cl
not listed: [12] | [20]
inactive: all other assays above

CCOC(=O)C(SP(=S)(OC)OC)c1ccccc1 (centres undefined)
not listed: [12] | [14]
inactive: all other assays above

O=NN1CCCCCCC1
not listed: [18]
inactive: all other assays above

Oc1c(Br)cc(Br)cc1Br
active: [3] 49.5 µM | [4] 27.7 µM | [6] 126 µM | [9] 30.4 µM | [11] 31.9 µM | [12] 24.9 µM
not listed: [17] | [18] | [20]
inactive: all other assays above

CCC[CH2][Sn]([Cl])([Cl])[CH2]CCC
active: [1] 0.721 µM | [2] 0.807 µM | [6] 0.316 µM | [11] 1.24 µM | [19] 0.66 µM | [16] 1.54 µM | [20] 1.73 µM
not listed: [12] | [14]
inactive: all other assays above

CC(C)=CC1C(C(=O)OCc2cccc(Oc3ccccc3)c2)C1(C)C (centres undefined)
active: [2] 22.3 µM
not listed: [12] | [14]
inactive: all other assays above
